These results are taken from PubChem BioAssay (NCATS).

Inconclusive results are not listed. Entries that show only a call come without a potency. Active and inactive are the calls of the source. Calls come from the whole dose curve; as a rule, active = well fitted curve in the direction sought with a large enough effect; inconclusive = small, poorly fitted or top-dose-only effect, or another doubt; inactive = no such curve, though single readings can be large; an effect the other way counts as inactive or inconclusive. Bridge positions count the residues as written; N and C are the ends. Square brackets hold non-standard residues; d marks the D form. Side chains are listed from the residue outwards. Peptide text beside a SMILES is read from it. * marks the point of attachment. Phg(4-OMe) = COc1ccc([C@H](N)C(=O)O)cc1; d(aIle) = CC[C@H](C)[C@@H](N)C(=O)O; d(aThr) = C[C@@H](O)[C@@H](N)C(=O)O; NMeF = CN[C@@H](Cc1ccccc1)C(=O)O; Isobutyryl = CC(C)C(=O)*
Potency is the fitted concentration of half-maximal effect.

A short description of the first experiment: qHTS for Activators of p53 Stress Response Pathway screened against the NCATS CANVASS Library (AID 1347388). To be noted: p53RE-bla HCT-116, beta-lactamase reporter, 16 h; series mostly up to 46.1 µM. A digest of the protocol:
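p53RE-bla HCT-116 cells (4000/well) were pre-incubated for 5 h, then treated with compound (11 points) for 16 h at 37C. After 2 h with CCF4, the 460/530 nm ratio gave reporter activation; CellTiter-Glo measured viability.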
`CC(C)=CCC[C@]12c3cc4c(cc3CC[C@@]1(C)[C@H](C)CC[C@@H]2O)[nH]c1ccccc14`: the Potency result is “inactive”.
Same read-out and setting: the same measure for `C/C=C/C1C=CC2CC(C)CC(C)C2C1C(=O)CC(=O)NC(CO)C/C=C/CCCCC` (configuration not stated): “inactive”.
On the same count and under the same terms, as for `C=C1CC[C@@H](Br)C(C)(C)[C@]12CC=C(C)C(=O)C2`, the entry is “inactive”.
Take `COc1cc(/C=C/C(=O)OC[C@@H](Cc2ccc(O)c(OC)c2)[C@@H](COC(=O)/C=C/c2ccc(O)c(OC)c2)Cc2ccc(O)c(OC)c2)ccc1O`: the Potency result is “inactive”.
Same read-out and setting: the same measure for `C=C[C@@]1(C)CC[C@@H]([C@H](C)C(=O)/C=C/C(C)(C)O)O1`: “inactive”; for `CC[C@H](C)[C@H]1NC(=O)[C@@H](NC(=O)C(C)C)[C@@H](C)OC(=O)[C@H](COC(=O)CNC(C)=O)NC(=O)[C@@H]([C@@H](C)O)NC(=O)[C@H](Cc2ccccc2)N(C)C(=O)[C@H](c2ccc(OC)cc2)NC1=O` (Isobutyryl-T[d(aIle)][Phg(4-OMe)][NMeF][d(aThr)]S([Gly-Ac]); ester 1-C): “inactive”; for `C=C(C)CC[C@H](Cc1c(O)cc(O)c2c1O[C@H](c1ccc(O)cc1)CC2=O)C(=C)C`: “inactive”.
Still for that read-out and setting: the same measure for `C[C@]12CC[C@]3(C1)[C@H](CC2=O)C[C@@H](OC(=O)c1ccccc1)[C@H]1[C@](C)(C(=O)O)CCC[C@@]13C`: “inactive”; for `Cc1occ2c1C(=O)c1c(cc(O)c(O)c1O)C2=O`: 11.7 µM (active).
Still for that read-out and setting: the same measure for `COc1ccc2[nH]c3c(c2c1)CCN1C[C@H]2C[C@@H](OC(=O)c4cc(OC)c(OC)c(OC)c4)[C@H](OC)[C@@H](OC)[C@H]2C[C@H]31`: “inactive”; for `C=C[C@](Cl)(CBr)CCC=C(C)C`: “inactive”; for `CC(=O)O[C@H]1c2ccccc2-c2c3c(cc4c2[C@@H]1N(C(C)=O)CC4)OCO3`: “inactive”.
On to `O[C@H]1c2ccccc2-c2c3c(cc4c2[C@@H]1NCC4)OCO3`, for which the Potency was 13.2 µM (active).
The same measure, in the same setting: the same measure for `C[C@]12CCC[C@](C)(C(=O)O)[C@@H]1CC[C@@]1(C)c3cocc3CC[C@H]21`: “inactive”; for `C[n+]1cc2cc(C(N)=O)[nH]c3c(=N)c(Cl)c(N)c1c23`: “inactive”; for `CCC(=O)N[C@@H](C[C@H](C)C(Cl)(Cl)Cl)C(=O)N1C(=O)C=C(OC)[C@@H]1CC(C)C`: “inactive”.
On the same count and under the same terms, as for `O=c1cc(-c2ccc(O)c(O)c2)oc2cc(O[C@@H]3O[C@H](CO)[C@@H](O)[C@H](O)[C@H]3O)cc(O)c12`, the entry is “inactive”; as for `C/C1=C/[C@@H](C)[C@H](O)[C@@H](O)/C=C/CC/C=C/C(=O)O[C@@H]1[C@H](C)C(=O)CCCC1CC(=O)NC(=O)C1`, “inactive”; as for `CN1CC[C@]2(c3cccc4c3N[C@H]3N(C)CC[C@@]43[C@]34CCN(C)[C@H]3Nc3ccccc34)c3ccccc3N[C@H]12`, “inactive”.
The same measure, in the same setting: as for `CC[C@H]1[C@H](C)[C@H](c2cc(OC)c(OC)cc2OC)[C@@H](C)[C@H](c2cc(OC)c(OC)cc2OC)[C@@]12C=C(OC)C(=O)C=C2OC`, the entry is “inactive”.
In the case of `COc1cc2c(cc1OC)[C@@H](c1ccc3c(c1)OCO3)C(C)C(C)C2=O` (some centres not stated), the Potency entry was “inactive”.
Take `CC(C)[C@]12CC[C@@]3(C)[C@H](C)CC[C@H](O)[C@@]3(CC1)c1cc3c(cc12)[nH]c1ccccc13`: the Potency result is “inactive”.
On the same count and under the same terms, the same measure for `C[C@H]1C=C[C@H]2CCCC[C@@H]2[C@H]1C(=O)[C@H]1CC2=C(C(=O)O)CCN2C1=O`: “inactive”; for `C/C(=C\CC[C@@H](C)[C@H]1CC[C@]2(C)C3=CCC4C(C)(C)[C@@H](O)C[C@@H](O)[C@]4(C)C3[C@H](O)C[C@@]12C)CO` (some centres not stated): “inactive”; for `COC12OC1(C13OC1(OC)C(=O)c1cc4cc(C)oc(=O)c4c(O)c1C3O)C(O)c1c(cc3cc(C)oc(=O)c3c1O)C2=O` (configuration not stated): “inactive”.
Consider `CO[C@H]1[C@@H](OC(=O)/C(C)=C\[C@@H]2O[C@@H]2[C@H]2O[C@H]2C)[C@H](O)[C@H](OCC23C[C@@H]4[C@H](C)CC[C@H]4C4(C=O)CC2C=C(C(C)C)C34C(=O)O)O[C@@H]1C` (some centres not stated), for which the Potency result is “inactive”.

Another experiment in a line: qHTS assay for small molecule disruptors of mitochondrial membrane potential screened against the NCATS CANVASS Library (AID 1347389). Note: nearly all actives have a fitted effect of over 60% in size. To be noted: HepG2 mitochondrial membrane potential, m-MPI red/green ratio, 1.5 h; series mostly up to 46.1 µM. A digest of the protocol: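 HepG2 cells (2,000/well) were plated overnight at 37C, exposed to compound for 1 hr at 37C/5% CO2, then loaded with Mito-MPS dye for 30 min. Depolarization was read as a drop in red (590 nm) to green (535 nm) fluorescence ratio.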
With `CC(C)=CCC[C@]12c3cc4c(cc3CC[C@@]1(C)[C@H](C)CC[C@@H]2O)[nH]c1ccccc14`, the Potency is 20.9 µM (active).
Still for that read-out and setting: as for `COc1cc(/C=C/C(=O)OC[C@@H](Cc2ccc(O)c(OC)c2)[C@@H](COC(=O)/C=C/c2ccc(O)c(OC)c2)Cc2ccc(O)c(OC)c2)ccc1O`, the figure is 7.41 µM (active); as for `C=C[C@@]1(C)CC[C@@H]([C@H](C)C(=O)/C=C/C(C)(C)O)O1`, “inactive”.
Same read-out and setting: as for `O=C1CC2OCC=C3CN4C5CC3C2[C@@H]2N1c1ccccc1[C@]52C[C@@H]4C1=C[C@H]2C3CC4N(CC[C@@]45c4ccccc4N(C1=O)[C@@H]25)C/C3=C/CO` (some centres not stated), the entry is “inactive”.
Still for that read-out and setting: as for `C=C1CC[C@@H](O[C@H]2C[C@@](O)([C@H](C)NC(=O)c3[nH]c(C)c(Cl)c3Cl)[C@H](O)[C@@H](C)O2)[C@@H]2C=C[C@H](C)C(/C(O)=C3/C(=O)[C@H](C(C)C)N([C@@H]4O[C@H](C)[C@H](OC(N)=O)[C@H](OC(C)=O)[C@@H]4OC)C3=O)[C@@H]12` (some centres not stated), the figure is 16.6 µM (active).
Turning to `CC[C@H](C)[C@H]1NC(=O)[C@@H](NC(=O)C(C)C)[C@@H](C)OC(=O)[C@H](COC(=O)CNC(C)=O)NC(=O)[C@@H]([C@@H](C)O)NC(=O)[C@H](Cc2ccccc2)N(C)C(=O)[C@H](c2ccc(OC)cc2)NC1=O` (Isobutyryl-T[d(aIle)][Phg(4-OMe)][NMeF][d(aThr)]S([Gly-Ac]); ester 1-C), the Potency result was “inactive”.
Consider `C=C(C)CC[C@H](Cc1c(O)cc(O)c2c1O[C@H](c1ccc(O)cc1)CC2=O)C(=C)C`, for which the Potency is 8.31 µM (active).
Still for that read-out and setting: as for `COc1c(O)cc2c(c1O)C(=O)c1c(coc1C)C2=O`, the figure is 10.5 µM (active).
As to `C[C@]12CC[C@]3(C1)[C@H](CC2=O)C[C@@H](OC(=O)c1ccccc1)[C@H]1[C@](C)(C(=O)O)CCC[C@@]13C`, the Potency entry is “inactive”.
Same read-out and setting: as for `Cc1occ2c1C(=O)c1c(cc(O)c(O)c1O)C2=O`, the figure is 7.41 µM (active); as for `C=C[C@](Cl)(CBr)CCC=C(C)C`, “inactive”.
Still for that read-out and setting: as for `CC(=O)O[C@H]1c2ccccc2-c2c3c(cc4c2[C@@H]1N(C(C)=O)CC4)OCO3`, the entry is “inactive”.
The same measure, in the same setting: the same measure for `C[C@]12CCC[C@](C)(C(=O)O)[C@@H]1CC[C@@]1(C)c3cocc3CC[C@H]21`: “inactive”.
For the compound `COc1cc(C2OCC3C(c4ccc(O)c(OC)c4)OCC23)ccc1O` (configuration not stated), the activity change, negative = depolarization was 2.39% [at 9.19 µM] (inactive).
For the compound `COc1cc(O)c(C(=O)[C@@H]2[C@H](CC=C(C)C)C(C)=CC[C@H]2c2ccccc2)c(O)c1`, the Potency is 4.67 µM (active).
Regarding `COc1cc2c(c(O)c1O)C(=O)c1c(coc1C)C2=O`, the Potency is 10.5 µM (active).
The same measure, in the same setting: as for `CCC(=O)N[C@@H](C[C@H](C)C(Cl)(Cl)Cl)C(=O)N1C(=O)C=C(OC)[C@@H]1CC(C)C`, the entry is “inactive”; as for `O=c1cc(-c2ccc(O)c(O)c2)oc2cc(O[C@@H]3O[C@H](CO)[C@@H](O)[C@H](O)[C@H]3O)cc(O)c12`, 8.31 µM (active); as for `C/C1=C/[C@@H](C)[C@H](O)[C@@H](O)/C=C/CC/C=C/C(=O)O[C@@H]1[C@H](C)C(=O)CCCC1CC(=O)NC(=O)C1`, “inactive”.
Still for that read-out and setting: as for `CN1CC[C@]2(c3cccc4c3N[C@H]3N(C)CC[C@@]43[C@]34CCN(C)[C@H]3Nc3ccccc34)c3ccccc3N[C@H]12`, the entry is “inactive”; as for `CC(=O)Oc1cc2c(c(OC(C)=O)c1C1CCc3cc(Cl)c(Cl)n31)C(=O)n1c-2cc(Cl)c1Cl` (configuration not stated), 2.09 µM (active); as for `COc1cc2c(cc1OC)[C@@H](c1ccc3c(c1)OCO3)C(C)C(C)C2=O` (some centres not stated), “inactive”.
Same read-out and setting: as for `C/C=C(/C)c1c(Cl)c(O)c(C)c2c1Oc1c(Cl)c(O)c(Cl)c(C)c1C(=O)O2`, the figure is 8.31 µM (active); as for `CC(C)C[C@@H]1c2c(O)c(C=O)c(O)c(C=O)c2O[C@]2(C)C=C[C@@H](C(C)C)C[C@H]12`, “inactive”.
For `C/C=C(/C)c1cc(O)c(C)c2c1Oc1cc(O)cc(C)c1C(=O)O2`, the Potency is 10.5 µM (active).
Still for that read-out and setting: the same measure for `CC(C)[C@]12CC[C@@]3(C)[C@H](C)CC[C@H](O)[C@@]3(CC1)c1cc3c(cc12)[nH]c1ccccc13`: 11.7 µM (active).
Still for that read-out and setting: as for `C[C@H]1C=C[C@H]2CCCC[C@@H]2[C@H]1C(=O)[C@H]1CC2=C(C(=O)O)CCN2C1=O`, the entry is “inactive”; as for `C/C=C(/C)c1c(Cl)c(OC)c(C)c2c1Oc1c(Cl)c(O)c(Cl)c(C)c1C(=O)O2`, 2.63 µM (active); as for `C/C(=C\CC[C@@H](C)[C@H]1CC[C@]2(C)C3=CCC4C(C)(C)[C@@H](O)C[C@@H](O)[C@]4(C)C3[C@H](O)C[C@@]12C)CO` (some centres not stated), “inactive”.
On the same count and under the same terms, the same measure for `COC12OC1(C13OC1(OC)C(=O)c1cc4cc(C)oc(=O)c4c(O)c1C3O)C(O)c1c(cc3cc(C)oc(=O)c3c1O)C2=O` (configuration not stated): “inactive”; for `CO[C@H]1[C@@H](OC(=O)/C(C)=C\[C@@H]2O[C@@H]2[C@H]2O[C@H]2C)[C@H](O)[C@H](OCC23C[C@@H]4[C@H](C)CC[C@H]4C4(C=O)CC2C=C(C(C)C)C34C(=O)O)O[C@@H]1C` (some centres not stated): “inactive”.
